Each sequence was assayed against T1, ELK3 (Homo sapiens, UniProt P41970 1-407) (assay: DAPPL (digital affinity profiling via proximity ligation, sequencing); 10 mM Tris-HCl pH 7.5, 50 mM NaCl, 1 mM DTT, 4% glycerol, room temperature, 30 min; GST-TFs on glutathione beads, 16-mer random dsDNA library, 0.1% formaldehyde crosslink after washing; high values mean tight binding). Conditions: protein: recombinant; tags: N-terminal GST; dsDNA, one strand shown.
T1 sequence: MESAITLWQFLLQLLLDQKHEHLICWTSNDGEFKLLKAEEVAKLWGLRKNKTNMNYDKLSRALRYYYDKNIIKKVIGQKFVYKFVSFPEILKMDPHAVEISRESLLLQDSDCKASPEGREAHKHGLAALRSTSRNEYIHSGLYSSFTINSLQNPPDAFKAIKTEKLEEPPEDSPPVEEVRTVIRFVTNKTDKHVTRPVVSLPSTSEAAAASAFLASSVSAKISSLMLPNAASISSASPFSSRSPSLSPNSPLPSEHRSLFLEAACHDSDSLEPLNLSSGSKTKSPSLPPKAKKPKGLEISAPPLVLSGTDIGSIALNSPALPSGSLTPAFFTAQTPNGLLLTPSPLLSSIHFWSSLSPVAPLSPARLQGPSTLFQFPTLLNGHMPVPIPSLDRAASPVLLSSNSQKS
Procedure, shortened: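 After expression in yeast as GST fusions, human transcription factors were bound to glutathione beads, DNA-barcoded and mixed with a tag-only sample. The pools were incubated with 200 nmole of a 16-mer random double-stranded DNA library in Tris/NaCl/DTT/glycerol buffer (30 min, room temperature), washed and crosslinked with 0.1% formaldehyde. Proximity ligation with BsaI/T4 ligase ran for 1 h at 37 °C, before PCR amplification and sequencing on an Illumina NextSeq500. Binding signal is a hexamer's read frequency for a factor divided by its frequency for the tag-only sample.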

Sequence	binding signal
TTTTAG	1.16 fold enrichment (6-mer frequency, TF over GST control)
TGTACC	1.28 fold enrichment (6-mer frequency, TF over GST control)
CCCTAA	1.28 fold enrichment (6-mer frequency, TF over GST control)
CACGCC	1.22 fold enrichment (6-mer frequency, TF over GST control)
ATCCAA	1.14 fold enrichment (6-mer frequency, TF over GST control)
CTGATC	1.4 fold enrichment (6-mer frequency, TF over GST control)
TTCACC	1.32 fold enrichment (6-mer frequency, TF over GST control)
CATCTG	1.25 fold enrichment (6-mer frequency, TF over GST control)
TATCCC	1.56 fold enrichment (6-mer frequency, TF over GST control)
CTCGCT	1.41 fold enrichment (6-mer frequency, TF over GST control)
ATTTGT	1.24 fold enrichment (6-mer frequency, TF over GST control)
TTTGTC	1.18 fold enrichment (6-mer frequency, TF over GST control)
TGACAA	1.12 fold enrichment (6-mer frequency, TF over GST control)
TATGCA	1.15 fold enrichment (6-mer frequency, TF over GST control)
ACAAAC	1.17 fold enrichment (6-mer frequency, TF over GST control)
TTAAGT	1.23 fold enrichment (6-mer frequency, TF over GST control)
TGCGGA	1.23 fold enrichment (6-mer frequency, TF over GST control)
GCTCTT	1.56 fold enrichment (6-mer frequency, TF over GST control)
CGACGC	1.01 fold enrichment (6-mer frequency, TF over GST control)
AACTTC	2.72 fold enrichment (6-mer frequency, TF over GST control)

Sequence	binding signal
GACCTA	1.21 fold enrichment (6-mer frequency, TF over GST control)
CCCAAC	1.02 fold enrichment (6-mer frequency, TF over GST control)
TTAGAA	1.06 fold enrichment (6-mer frequency, TF over GST control)
ACATTC	1.35 fold enrichment (6-mer frequency, TF over GST control)
CTCAGT	1.24 fold enrichment (6-mer frequency, TF over GST control)
CCCACT	1.42 fold enrichment (6-mer frequency, TF over GST control)
CAATAG	1.13 fold enrichment (6-mer frequency, TF over GST control)
TTGATC	1.26 fold enrichment (6-mer frequency, TF over GST control)
CGCTGC	1.16 fold enrichment (6-mer frequency, TF over GST control)
AAGGTA	1.09 fold enrichment (6-mer frequency, TF over GST control)
CATTCA	1.16 fold enrichment (6-mer frequency, TF over GST control)
TCTCCG	1.38 fold enrichment (6-mer frequency, TF over GST control)
ACCTGA	1.07 fold enrichment (6-mer frequency, TF over GST control)
CAAACC	1.15 fold enrichment (6-mer frequency, TF over GST control)
TAAGCT	1.12 fold enrichment (6-mer frequency, TF over GST control)
CTGGTC	1.09 fold enrichment (6-mer frequency, TF over GST control)
TGCCCG	1.12 fold enrichment (6-mer frequency, TF over GST control)
CCGACG	1.2 fold enrichment (6-mer frequency, TF over GST control)
GCTTGG	1.15 fold enrichment (6-mer frequency, TF over GST control)
TACCCA	1.09 fold enrichment (6-mer frequency, TF over GST control)

From publication PMC7862700, “An all-to-all approach to the identification of sequence-specific readers for epigenetic DNA modifications on cytosine”
